In all, about 140,000 compounds went through this assay and about 1,200 (0.86%) were called active. Cut-off read from the data, not from the text of the source: active = activity change below about -25%; inactive = the rest. Only a selection was taken, and actives are over-represented in it overall.
The compounds below were run against Inositol hexakisphosphate kinase 1 (Homo sapiens) (UniProt Q92551) (assay: Primary qHTS assay for small molecule inhibitors of Inositol hexaphosphate kinase 1 (IP6K1)). Details: ADP-Glo luminescence, 2 h, hits give low values.
Inositol hexakisphosphate kinase 1 (Homo sapiens), sequence (Q92551 whole entry, looked up): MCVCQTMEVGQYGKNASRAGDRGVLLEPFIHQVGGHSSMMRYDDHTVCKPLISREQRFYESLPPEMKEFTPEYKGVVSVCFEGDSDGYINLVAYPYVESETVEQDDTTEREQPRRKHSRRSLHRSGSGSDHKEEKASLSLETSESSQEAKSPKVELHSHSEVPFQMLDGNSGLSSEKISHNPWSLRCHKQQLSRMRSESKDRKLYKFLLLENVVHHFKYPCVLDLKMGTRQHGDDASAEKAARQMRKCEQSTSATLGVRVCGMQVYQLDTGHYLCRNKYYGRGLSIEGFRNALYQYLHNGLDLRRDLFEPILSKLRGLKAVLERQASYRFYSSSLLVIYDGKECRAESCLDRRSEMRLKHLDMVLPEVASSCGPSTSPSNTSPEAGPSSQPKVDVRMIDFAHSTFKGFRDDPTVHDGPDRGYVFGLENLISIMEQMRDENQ
Method in brief: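 ADP-Glo luminescence measures ADP made by human IP6K1 during a 2 h RT reaction with ATP/IP6 (mix at 1.3 mM/130 uM); top library doses 57.5 and 19.1 uM final.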
% is set by controls: 0 for no effect and ±100 for the full control effect.
Note: series mostly up to about 58 µM.

Row | Structure (SMILES) | activity change
1 | Cc1ccc(C)c(NC(=O)C2CCCN(S(=O)(=O)c3cn(C)cn3)C2)c1 (stereo not drawn) | 5.66% (inactive)
2 | NC(=O)Cn1ccc2cc(OCC3CCN(C(=O)C4CCCC4)CC3)cnc21 | -2.13% (inactive)
3 | COc1cc(NC(=O)Nc2cccc(CNC(=O)O[C@H]3CCOC3)c2)ccc1-c1cnco1 | -31.9% (active)
4 | Cc1ccc(Cl)cc1NC(=O)CN1C(=O)NC(c2ccc(Cl)cc2)C2=C1COC2=O (stereo not drawn) | -3.73% (inactive)
5 | O=c1cc(N2CCOCC2)oc2c(Nc3cccc(Cl)c3)nccc12 | -31% (active)
6 | O=C(NC1CCN(Cc2ccccc2)CC1)c1ccc(Cn2c(=O)c3ccccc3n(Cc3cccc(F)c3)c2=O)cc1 | 6.69% (inactive)
7 | CCOC(=O)c1ccc(NC(=O)c2csc3c2CCCCC3)cc1 | 3.62% (inactive)
8 | CC(=O)N1CCN(c2ccc3nnc(-c4ccc(C)cn4)n3n2)CC1 | -10.9% (inactive)
9 | COc1ccccc1-c1cc(-c2cccc([S+](C)(=O)[O-])c2)c2onc(C)c2n1 | 2.9% (inactive)
10 | CCOC(=O)c1scc(-c2ccccc2)c1S(=O)(=O)Nc1ccccc1F | -14.6% (inactive)
11 | CCOC(=O)c1ccc(NC(=O)c2c(NCc3cccc(OC)c3)sc3c2CCC3)cc1 | 8.31% (inactive)
12 | CN1C(=O)CC(c2ccccc2)C1=O (stereo not drawn) | 10.2% (inactive)
13 | Cc1ccc(-c2cc(C(=O)Oc3ccccc3Cl)no2)cc1C | -29.7% (active)
14 | Cc1ccncc1C(=O)N1CCC(Cn2c(C)cnc2-c2cccnc2)CC1 | 7.69% (inactive)
15 | CC[C@@]1(C(=O)O)C[C@H](C(=O)N(C)CC(=O)O)[C@H](c2ccc(OC)cc2)N1C | 9.58% (inactive)
16 | COc1ccc(OCC2CN(Cc3cccc(F)c3)[S+](=O)([O-])c3cccnc3O2)cc1 (stereo not drawn) | 0.413% (inactive)
17 | CCOc1ccccc1NC(=O)CN1C(=O)C(c2ccccc2)=NC12CCCC2 | 7.82% (inactive)
18 | C=CCCC(CN1CCCC1)Oc1ncc(F)c(N2CCCC2)n1 (stereo not drawn) | -2.11% (inactive)
19 | CC1(C)[C@H](Cc2cc(CC3CCCCC3)on2)C[C@@H]1NC(=O)C1CCC1 | -13.8% (inactive)
20 | CCOc1cccc2c1OC[C@@H]1CN(CCOC)C(=O)CCN(C(=O)c3ccccc3OC)[C@H]21 | -8.59% (inactive)
21 | O=C(NCc1cccc(Cl)c1)c1ccc2nccn2c1 | -8.99% (inactive)
22 | CCOc1ccccc1NC(=O)C1CCCN(S(=O)(=O)c2cn(C)cn2)C1 (stereo not drawn) | -25.5% (active)
23 | O=C(OCc1ccccc1)N1CCOCC12CCN(Cc1ccncc1Cl)CC2 | 13% (inactive)

Reference: PubChem BioAssay AID1645851 (National Center for Advancing Translational Sciences (NCATS), 2021)
